Only some compounds are listed: those with a hit (about 6.9% of all), similar ones and a draw of the others.
CSC inhib = cancer stem cell viability inhibitors, primary screen, luminescence | cancer stem cell-like cells viability | inhibition, % at 7.5 µM | 1.1% of 300,000 active; in the data active means inhibition above about 75%; inconclusive means no clear call, values can overlap the other calls; tested in HMLE shEcad cells
Mdm2-MdmX inh = inhibitors of human Mdm2-MdmX association, primary screen, cell-based, luminescence, split luciferase, SaOS-2, uHTS. inhibition, % at 8 µM. SaOS-2 split-luciferase Mdm2/MdmX complementation. Protein Mdm4 (Homo sapiens) + E3 ubiquitin-protein ligase Mdm2 (Homo sapiens), …. 3% of 330,000 active;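 active means inhibition of at least 50% at 8 µM in the primary screen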
Target sequence (O15151 whole entry, looked up): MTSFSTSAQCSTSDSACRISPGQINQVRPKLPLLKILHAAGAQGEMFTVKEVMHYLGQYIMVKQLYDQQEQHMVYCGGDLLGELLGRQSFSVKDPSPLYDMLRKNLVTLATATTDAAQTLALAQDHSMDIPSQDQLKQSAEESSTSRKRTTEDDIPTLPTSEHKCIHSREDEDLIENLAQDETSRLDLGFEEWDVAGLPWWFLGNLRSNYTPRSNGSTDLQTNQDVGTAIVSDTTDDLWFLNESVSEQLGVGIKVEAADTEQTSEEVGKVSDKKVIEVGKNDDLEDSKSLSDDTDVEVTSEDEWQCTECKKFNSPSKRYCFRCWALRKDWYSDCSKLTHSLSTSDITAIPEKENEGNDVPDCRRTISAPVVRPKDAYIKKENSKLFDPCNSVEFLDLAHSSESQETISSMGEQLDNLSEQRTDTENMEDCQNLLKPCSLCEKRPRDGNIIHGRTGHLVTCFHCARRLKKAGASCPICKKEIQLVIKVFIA
Target sequence (Q00987 whole entry, looked up): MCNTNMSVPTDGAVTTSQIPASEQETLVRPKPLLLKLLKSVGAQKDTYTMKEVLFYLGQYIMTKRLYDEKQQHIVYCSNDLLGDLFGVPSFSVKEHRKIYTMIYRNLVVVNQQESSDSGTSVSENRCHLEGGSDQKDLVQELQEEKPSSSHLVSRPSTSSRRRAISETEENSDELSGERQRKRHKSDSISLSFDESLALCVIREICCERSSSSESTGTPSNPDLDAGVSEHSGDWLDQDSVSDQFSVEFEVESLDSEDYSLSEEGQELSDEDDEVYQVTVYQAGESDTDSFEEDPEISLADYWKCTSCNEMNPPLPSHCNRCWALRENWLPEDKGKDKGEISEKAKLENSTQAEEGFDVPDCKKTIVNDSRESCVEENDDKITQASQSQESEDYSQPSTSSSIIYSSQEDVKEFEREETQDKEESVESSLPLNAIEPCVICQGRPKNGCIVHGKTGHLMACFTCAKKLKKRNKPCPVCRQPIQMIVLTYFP
MPTP inh = mitochondrial permeability transition pore inhibitors, primary screen, biochemical, isolated mouse mitochondria, absorbance | Ca2+ swelling absorbance, 30 min | inhibition, % at 10 µM | AID 602449, 2012 | 1.4% of 360,000 active;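 active means inhibition of 50% or more, scaled per plate between neutral and stimulator controls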
Beta cell apopt = inhibitors of cytokine-induced beta cell apoptosis, primary screen, luminescence. INS-1E cytokine-induced death, ATP luminescence, 48 h; percent of positive-control rescue, neutral wells zero. protection from apoptosis, % (test concentration not listed). 0.8% of 300,000 active. AID 435005, 2010;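 active means Every replicate reaches about 75%, or at least half do and their mean reaches it too, limit read from the data; inconclusive means At least half of replicates reach the limit but their mean does not; inactive means Under half of replicates reach the limit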;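 further: higher means more ATP so stronger rescue from cytokine killing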
NR3A LBD binder = binders of NR3A ligand-binding domain, primary screen, biophysical, differential scanning fluorimetry, uHTS; Tm shift relative to glycine control, % at 25 µM; Glutamate receptor ionotropic, NMDA 3A (GRIN3A) ligand-binding domain; 2.5% of 340,000 active; NR3A LBD differential scanning fluorimetry, Tm shift; 0% = protein alone, 100% = glycine-bound protein;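 active means melting temperature shift of at least 10% of the positive control shift, at one fixed dose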
SKKanGAS inh = S. pyogenes SKKanGAS growth inhibitors in kanamycin, primary screen, streptokinase expression inhibitor project, SKKanGAS strain, BacTiter-Glo luminescence; inhibition, % at 7.5 µM; 1.3% of 300,000 active; 6 h;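 active means mean replicate score, as percent of positive control median, at least 50; inconclusive means mean below 50 but one replicate at or above 50; inactive means mean and every replicate below 50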;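 further: strain carries kanamycin resistance gene driven by streptokinase promoter and grows in 40 µg/ml kanamycin; loss of luminescence reflects streptokinase promoter inhibition or plain growth inhibition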
Mdm2-MdmX conf = Mdm2-MdmX complex disruptors, retested hits, confirmation, luminescence, single concentration; shares compounds with Mdm2-MdmX inh; Mdm2-MdmX binding, luminescent assay; inhibition, % at 8 µM; 55% of 10,000 active; in the data active means inhibition above about 40%
Full FLuc ctr = full-length luciferase signal inhibition, confirmation, counter-screen for Mdm2/MdmX interaction inhibitor project, cell-based, single concentration, SaOS-2 | AID 504607, 2011 | 77% of 6,200 active | inhibition, % at 8 µM | SaOS-2 full-length luciferase counterscreen, luminescence | shares compounds with Mdm2-MdmX inh;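 active means mean inhibition at 8 µM reaching about 37%, which flags the compound as non-specific, limit read from the data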;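 further: p53-null SaOS-2 cells with luciferase driven by a doxycycline-inducible promoter; compound on cells about two nights before reading with doxycycline added after day one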
MPTP counter = fluorescence retest of MPTP screen hits in isolated mitochondria, single concentration | shares compounds with MPTP inh | membrane potential, Rhodamine 123 fluorescence | inhibition, % at 10 µM | 78% of 5,000 active; in the data active means inhibition above about 22%
MPTP abs DR = mitochondrial permeability transition pore inhibitors, dose response, biochemical, absorbance, uHTS hits; shares compounds with MPTP inh; isolated mitochondria swelling; IC50, µM; 58% of 780 active; AID 651561, 2012; in the data active means IC50 below about 20 µM
MPTP counter DR = fluorescent counter-screen in isolated mitochondria, dose response, counter-screen for MPTP inhibitor project, biochemical, fluorescence, uHTS hits. 49% of 780 active. IC50, µM. shares compounds with MPTP inh. isolated mitochondria counterscreen, fluorescence read-out; in the data active means IC50 below about 80 µM
Large screens that a line does not name were inactive (follow-up assays come after a bar, where shown); ! = repeats disagree.

CCC(C)NCC(=O)Nc1ccc(-c2nc3cc(NC(=O)CNC(C)CC)ccc3o2)cc1 (centres undefined)	Mdm2-MdmX inh 100, MPTP inh 74 (no result: SKKanGAS inh) | Mdm2-MdmX conf 42 | Full FLuc ctr inactive | MPTP counter inactive | MPTP abs DR 16 | MPTP counter DR 36
CN(C)CCOc1nc(-c2ccccc2)nc2c1oc1ccccc12	Mdm2-MdmX inh 71, MPTP inh 75 | Mdm2-MdmX conf inactive | MPTP counter inactive
COc1ccc2cc1Oc1ccc(cc1)C[C@H]1c3cc(c(OC)cc3CCN1C)Oc1c(OC)c(OC)cc3c1[C@H](C2)N(C)CC3	Mdm2-MdmX inh 100, MPTP inh 77 | Mdm2-MdmX conf 100 | Full FLuc ctr 52 | MPTP counter inactive
CCCCCn1c(N)c(-c2nc3ccccc3s2)c2c([N+](=O)[O-])nn(CC)c(=O)c21	Mdm2-MdmX inh 92, MPTP inh 97, SKKanGAS inh 54 | Mdm2-MdmX conf inactive | MPTP counter inactive | MPTP abs DR 11 | MPTP counter DR <2.5
COCCN1CCCC(CNCc2cn(C)nc2-c2ccc(Oc3ccccc3)cc2)C1 (centres undefined)	Mdm2-MdmX inh 71, MPTP inh 91 | Mdm2-MdmX conf 60 | Full FLuc ctr 50 | MPTP counter inactive | MPTP abs DR 4.8 | MPTP counter DR inactive
CC(C)N1CCc2c(sc(NC(=O)c3cc(-c4cccs4)nc4ccccc34)c2C(N)=O)C1	CSC inhib inconclusive, Mdm2-MdmX inh 73, MPTP inh 83 | Mdm2-MdmX conf inactive | MPTP counter inactive
CSc1ccc2c(c1)C(N1CCN(C)CC1)Cc1ccccc1S2 (centres undefined)	CSC inhib inconclusive, Mdm2-MdmX inh 69, MPTP inh 104! | Mdm2-MdmX conf inactive | MPTP counter inactive
CCCCn1c(N)c(N(CC(C)C)C(=O)C2CCN(C(=O)c3ccc(F)cc3)CC2)c(=O)[nH]c1=O	none
CC1(c2ccccc2)CC(C)(C)N2C(=O)C(=O)c3cccc1c32 (centres undefined)	none
Cc1ccc(C)c(OCCC(=O)Nc2ccc3c(c2)OCO3)c1	none (no result: CSC inhib, SKKanGAS inh)
N#Cc1ccc(NC(=O)Nc2ccc(Cl)cc2)cc1	Mdm2-MdmX inh 85, MPTP inh 105, Beta cell apopt 105, NR3A LBD binder 34, SKKanGAS inh 55 (no result: CSC inhib) | Mdm2-MdmX conf 88 | Full FLuc ctr 45 | MPTP counter 89
Cc1c(Cl)cccc1NC(=S)NNc1ncc(C(F)(F)F)cc1Cl	Mdm2-MdmX inh 64, MPTP inh 60 | Mdm2-MdmX conf 72 | Full FLuc ctr 42 | MPTP counter 76
CCCCNc1c(-c2cccc(-c3ccc(OC)cc3)c2)nc2ccc(C)cn12	CSC inhib 114, Mdm2-MdmX inh 99, MPTP inh 56, Beta cell apopt 92, SKKanGAS inh 63 | Mdm2-MdmX conf 56 | Full FLuc ctr 66 | MPTP counter 77
CCCCNc1c(-c2cccc(-c3ccc(OC)cc3)c2)nc2cc(C)ccn12	Mdm2-MdmX inh 92, MPTP inh 63 (no result: CSC inhib, SKKanGAS inh) | Mdm2-MdmX conf inactive | MPTP counter 102
N#C/C(=C\Nc1ccc2c(c1)OCCO2)c1nc(-c2ccccc2)cs1	none
COC(=O)C1(C(=O)OC)C[C@H](c2cccs2)N(Cc2ccccc2OC)[C@@H]1c1ccc(F)cc1	none (no result: CSC inhib, Mdm2-MdmX inh, Beta cell apopt, NR3A LBD binder, SKKanGAS inh)
CCOC(=O)C1(C)CCCN1C(=O)c1ccc(N(C)C)cc1 (centres undefined)	none (no result: CSC inhib, Mdm2-MdmX inh, Beta cell apopt, NR3A LBD binder, SKKanGAS inh)
Cc1ccc(Cl)cc1NC(=O)CC(O)(C(F)(F)F)C(F)(F)F	Mdm2-MdmX inh 59, MPTP inh 95 (no result: Beta cell apopt) | Mdm2-MdmX conf inactive | MPTP counter 93
CCN(Cc1ccccc1)S(=O)(=O)c1ccc(C(=O)N(CCCN(C)C)c2nc3cc4c(cc3s2)OCCO4)cc1	Mdm2-MdmX inh 78, MPTP inh 59 (no result: Beta cell apopt) | Mdm2-MdmX conf inactive | Full FLuc ctr 77 | MPTP counter inactive
O=S1(=O)CC(N2CCN(CCO)CC2)CN1C1CCCCC1 (centres undefined)	none (no result: CSC inhib, Mdm2-MdmX inh, Beta cell apopt, NR3A LBD binder, SKKanGAS inh)
CN(c1ccccc1)S(=O)(=O)c1cccc(NC(=O)c2nn(C)c(=O)c3ccccc23)c1	none (no result: CSC inhib, Beta cell apopt, SKKanGAS inh)
N#C/C(=C/c1ccc(Sc2nc3ccccc3[nH]2)o1)c1cccc(Br)c1	Mdm2-MdmX inh 60, MPTP inh 84 | Mdm2-MdmX conf inactive | MPTP counter 98
Cc1cccc2sc(NC(=O)c3ccc(OCC4CCCO4)cc3)nc12 (centres undefined)	none
CCCCCC(=O)NC(=S)Nc1cccc(-c2nc3ncccc3o2)c1	none
CN(C)c1ccc(N=Nc2nc3ccccc3n2C)cc1	Mdm2-MdmX inh 60, MPTP inh 66 | Mdm2-MdmX conf 49 | Full FLuc ctr 46 | MPTP counter inactive
COc1ccc(OC)c(S(=O)(=O)N2CCN(c3ccccc3OC)CC2)c1	none
CCC(c1nnnn1CCc1ccccc1)N1CCN(C(=O)c2ccco2)CC1 (centres undefined)	none
Cc1cc(N2CCN(C)CC2)ccc1NC(=O)c1ccc(-c2ccc(Cl)cc2)o1	CSC inhib inconclusive, Mdm2-MdmX inh 52, MPTP inh 54 (no result: NR3A LBD binder) | Mdm2-MdmX conf 45 | Full FLuc ctr 74 | MPTP counter inactive
Cc1cccc(-c2nc(Nc3ccc(N4CCOCC4)cc3)c3ccccc3n2)c1	none
O=C(NC1CC1)c1ccc2sc([C@@H]3O[C@H](CO)[C@H](O)[C@H](O)[C@H]3O)nc2c1	none (no result: CSC inhib, Mdm2-MdmX inh, Beta cell apopt, NR3A LBD binder, SKKanGAS inh)
C[C@H](NC(=O)c1ncn2c1C(=O)N[C@@H](C)C2)c1ccccc1	none (no result: CSC inhib, Mdm2-MdmX inh, Beta cell apopt, NR3A LBD binder, SKKanGAS inh)
O=[N+]([O-])c1ccc(NNS(=O)(=O)c2cc(Cl)ccc2Cl)nc1	none
Cn1nc([N+](=O)[O-])c2c(-c3nc4ccccc4s3)c(N)n(C3CCCCC3)c2c1=O	Mdm2-MdmX inh 51, MPTP inh 72 | Mdm2-MdmX conf inactive | MPTP counter inactive | MPTP abs DR inactive | MPTP counter DR 43
